About 79,000 compounds went through this panel and 15% of them were active in at least one assay; those are over-represented in the sample as a whole. Unmarked numbers belong to inactive results. Calls of active or inactive are those of the source. No stated cut-off is given here; in the data, active means growth inhibition above about 70%; inactive means the rest.
assay: NCI Yeast Anticancer Drug Screen. Data for the rad50 strain (AID 155);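 further: 0% = growth of vehicle-only cultures of the same strain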; settings: S. cerevisiae rad50 strain growth inhibition; at 50.0 µM; hits give high values
Outline: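 Inhibition values express reduced yeast growth in compound-treated cultures relative to vehicle-treated controls.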

With O=C(O)C(Sc1ccccc1)c1ccccc1 (stereo not given) as the compound, how does the growth inhibition read?
The growth inhibition was 0.8%.

With NC(Cc1ccc(S(=O)(=O)O)cc1)C(=O)NC(Cc1ccc(S(=O)(=O)O)cc1)C(=O)NC(Cc1ccc(S(=O)(=O)O)cc1)C(=O)O (stereo not given) as the compound, how does the growth inhibition read?
Its growth inhibition is -4.25%.

For COc1ccc(CCNC(=O)CCC2CCN(CCc3ccc(OC)c(OC)c3)CC2)cc1OC, which growth inhibition is on record?
The growth inhibition was 16.2%.

With OC1(c2ccccc2)C(c2ccccc2)=C(c2ccccc2)C(c2ccc(CCCCCCCCc3ccc(C4=C(c5ccccc5)C(O)(c5ccccc5)C(c5ccccc5)=C4c4ccccc4)cc3)cc2)=C1c1ccccc1 (stereo not given) as the compound, how does the growth inhibition read?
Its growth inhibition is -20.4%.

For S=C(c1ccccc1)N1CCCCC1, which growth inhibition is on record?
Its growth inhibition is 8%.

With N#CC1(Cl)CC2CC1C1N=NN(c3ccccc3)C21 (stereo not given) as the compound, how does the growth inhibition read?
Its growth inhibition is -24.6%.

For Fc1ccc2nncc(SCc3ccc(Cl)c(Cl)c3)c2c1, which growth inhibition is on record?
Its growth inhibition is -1%.

For CON(C)C(C#N)=C(C#N)C#N, which growth inhibition is on record?
The growth inhibition was 9.75%.

Which growth inhibition does the source give for CCC(/C(=N/NC(=O)C[N+](C)(C)C)c1ccccc1)C1OC(=O)c2ccccc21 (stereo not given) here?
Its growth inhibition is 15.2%.

For N#Cc1ccc(NN=NCCOCCCl)cc1, which growth inhibition is on record?
Its growth inhibition is 18.3%.

With Nc1nc(N)nc(C2C=CCCC2)n1 (stereo not given) as the compound, how does the growth inhibition read?
Its growth inhibition is -19.6%.

With COC(=O)NS(=O)(=O)C1=Cc2cccc3cccc1c23 as the compound, how does the growth inhibition read?
The growth inhibition was 8.55%.

For CCCN1C(=O)c2cc(=O)n(Cc3ccccc3)c(O)c2C1C (stereo not given), which growth inhibition is on record?
Its growth inhibition is 6.95%.

Which growth inhibition does the source give for O=C1CCC(=O)N2C(=O)CCC(=O)N12 here?
The growth inhibition was -33.5%.

With COC(=O)CC/C=N/NC(N)=O as the compound, how does the growth inhibition read?
The growth inhibition was 10.2%.

Which growth inhibition does the source give for BrC1=C(c2ccccc2)C2CCCCC2C1(Br)c1ccccc1 (stereo not given) here?
The growth inhibition was 96.2% (active).

Which growth inhibition does the source give for CC(C)CCC(=S)N1CCN(c2ccccc2)CC1 here?
The growth inhibition was -0.4%.

With CCCCNC(=O)Oc1c(Cl)cc(Cl)c(Cl)c1[N+](=O)[O-] as the compound, how does the growth inhibition read?
The growth inhibition was 16.2%.

Which growth inhibition does the source give for [N-]=[N+]=Nc1nc2c(N)ncnc2n1C1OC(CO)C(O)C1O (stereo not given) here?
The growth inhibition was 23.4%.

Which growth inhibition does the source give for Cc1ccccc1OCC1COCN(C(C)(C)CO)CO1 (stereo not given) here?
Its growth inhibition is -11.1%.

For O=C1c2ccccc2CC12Cc1cc3c(cc1C2=O)CCC3 (stereo not given), which growth inhibition is on record?
Its growth inhibition is 5.05%.

Which growth inhibition does the source give for Brc1ccccc1/C=N\N=C\c1ccccc1Br here?
Its growth inhibition is 12.9%.

With O=C(CC1NCCS1)OCc1ccc(Br)cc1 (stereo not given) as the compound, how does the growth inhibition read?
Its growth inhibition is 26.5%.

Which growth inhibition does the source give for CCCCCCCC(N)=O here?
Its growth inhibition is 15.7%.

For CN(C)NC(=O)CC#N, which growth inhibition is on record?
Its growth inhibition is -18.4%.

For Cc1ccc2c(c1)C(C(C)C)CCC2(C)C (stereo not given), which growth inhibition is on record?
Its growth inhibition is 5.3%.

For CC(=O)NC(C=O)C(O)C(O)C(O)C(=O)O (stereo not given) (tested in a mixture with another compound), which growth inhibition is on record?
Its growth inhibition is -25.4%.

For CCS(=O)(=O)C(S(C)(=O)=O)S(=O)(=O)C(C)C (stereo not given), which growth inhibition is on record?
The growth inhibition was -1.65%.

With CN1CCC2(C1)C1CC3CC(C1)CC2C3 (stereo not given) as the compound, how does the growth inhibition read?
Its growth inhibition is 1.2%.

Which growth inhibition does the source give for Cn1c(CC(O)(C(F)(F)Cl)C(F)(F)Cl)cc(=O)n1-c1ccccc1 here?
The growth inhibition was 41.6%.

Which growth inhibition does the source give for CC(=O)NC1c2ccccc2Oc2c(C)cccc21 (stereo not given) here?
The growth inhibition was -8.8%.

For C[C@@]1(NC(=O)Cc2ccccc2)C(=O)N2CCS[C@@]21c1ccccc1, which growth inhibition is on record?
Its growth inhibition is 0.4%.

With CC(C)CCCC(C)C1CCC2C3C(=O)C=C4CC(OC(=O)CCC(C)C)CCC4(C)C3CCC12C (stereo not given) as the compound, how does the growth inhibition read?
The growth inhibition was -0.05%.

With CN(CC(=O)O)C(=N)N as the compound, how does the growth inhibition read?
Its growth inhibition is -8.3%.

For OCCOc1ccc(Cl)cc1Cl, which growth inhibition is on record?
The growth inhibition was -6%.

For COc1cc([N+](=O)[O-])cc(C(C)=O)c1O, which growth inhibition is on record?
The growth inhibition was 17.9%.

Which growth inhibition does the source give for CCn1ncc2ccc(N(CO)CO)cc21 here?
Its growth inhibition is -2.4%.

With Cn1c(=O)c2c(-c3ccccc3)onc2n(C)c1=O as the compound, how does the growth inhibition read?
Its growth inhibition is 16.3%.

With Cn1c(=O)[nH]nc(Br)c1=O as the compound, how does the growth inhibition read?
The growth inhibition was 2.55%.

With [N-]=[N+]=NC1CC(n2cc(Cc3ccccc3)c(N)nc2=O)OC1CO (stereo not given) as the compound, how does the growth inhibition read?
Its growth inhibition is -0.1%.

assay: NCI Yeast Anticancer Drug Screen. Data for the mec2-1 strain (AID 157); settings: S. cerevisiae mec2-1 strain, at 50.0 µM, hits give high values
Outline: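 Using mec2-1 yeast: add compound, measure growth, express inhibition versus vehicle-treated cultures.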

With O=C(O)C(Sc1ccccc1)c1ccccc1 (stereo not given) as the compound, how does the growth inhibition read?
Its growth inhibition is -8.2%.

With NC(Cc1ccc(S(=O)(=O)O)cc1)C(=O)NC(Cc1ccc(S(=O)(=O)O)cc1)C(=O)NC(Cc1ccc(S(=O)(=O)O)cc1)C(=O)O (stereo not given) as the compound, how does the growth inhibition read?
The growth inhibition was -14.8%.

With COc1ccc(CCNC(=O)CCC2CCN(CCc3ccc(OC)c(OC)c3)CC2)cc1OC as the compound, how does the growth inhibition read?
The growth inhibition was -2.05%.

With OC1(c2ccccc2)C(c2ccccc2)=C(c2ccccc2)C(c2ccc(CCCCCCCCc3ccc(C4=C(c5ccccc5)C(O)(c5ccccc5)C(c5ccccc5)=C4c4ccccc4)cc3)cc2)=C1c1ccccc1 (stereo not given) as the compound, how does the growth inhibition read?
Its growth inhibition is -3.95%.

With S=C(c1ccccc1)N1CCCCC1 as the compound, how does the growth inhibition read?
The growth inhibition was -1.7%.

With N#CC1(Cl)CC2CC1C1N=NN(c3ccccc3)C21 (stereo not given) as the compound, how does the growth inhibition read?
Its growth inhibition is -15.3%.

For Fc1ccc2nncc(SCc3ccc(Cl)c(Cl)c3)c2c1, which growth inhibition is on record?
Its growth inhibition is 0.15%.

Which growth inhibition does the source give for CON(C)C(C#N)=C(C#N)C#N here?
The growth inhibition was 1.85%.

With CCC(/C(=N/NC(=O)C[N+](C)(C)C)c1ccccc1)C1OC(=O)c2ccccc21 (stereo not given) as the compound, how does the growth inhibition read?
Its growth inhibition is 2.15%.

For N#Cc1ccc(NN=NCCOCCCl)cc1, which growth inhibition is on record?
The growth inhibition was 26.6%.

With Nc1nc(N)nc(C2C=CCCC2)n1 (stereo not given) as the compound, how does the growth inhibition read?
The growth inhibition was 1.85%.

For COC(=O)NS(=O)(=O)C1=Cc2cccc3cccc1c23, which growth inhibition is on record?
Its growth inhibition is 4.95%.

Which growth inhibition does the source give for CCCN1C(=O)c2cc(=O)n(Cc3ccccc3)c(O)c2C1C (stereo not given) here?
Its growth inhibition is 33%.

With O=C1CCC(=O)N2C(=O)CCC(=O)N12 as the compound, how does the growth inhibition read?
Its growth inhibition is -26.3%.

With COC(=O)CC/C=N/NC(N)=O as the compound, how does the growth inhibition read?
Its growth inhibition is 4.5%.

Which growth inhibition does the source give for BrC1=C(c2ccccc2)C2CCCCC2C1(Br)c1ccccc1 (stereo not given) here?
The growth inhibition was 97.1% (active).

For CC(C)CCC(=S)N1CCN(c2ccccc2)CC1, which growth inhibition is on record?
The growth inhibition was 7.25%.

For CCCCNC(=O)Oc1c(Cl)cc(Cl)c(Cl)c1[N+](=O)[O-], which growth inhibition is on record?
Its growth inhibition is 10.1%.

For [N-]=[N+]=Nc1nc2c(N)ncnc2n1C1OC(CO)C(O)C1O (stereo not given), which growth inhibition is on record?
Its growth inhibition is 16.4%.

With Cc1ccccc1OCC1COCN(C(C)(C)CO)CO1 (stereo not given) as the compound, how does the growth inhibition read?
Its growth inhibition is -4.5%.

For O=C1c2ccccc2CC12Cc1cc3c(cc1C2=O)CCC3 (stereo not given), which growth inhibition is on record?
Its growth inhibition is -16.9%.

For Brc1ccccc1/C=N\N=C\c1ccccc1Br, which growth inhibition is on record?
Its growth inhibition is 2.5%.

With O=C(CC1NCCS1)OCc1ccc(Br)cc1 (stereo not given) as the compound, how does the growth inhibition read?
Its growth inhibition is 14.1%.

For CCCCCCCC(N)=O, which growth inhibition is on record?
Its growth inhibition is -28.1%.

For CN(C)NC(=O)CC#N, which growth inhibition is on record?
The growth inhibition was -1.55%.

Which growth inhibition does the source give for Cc1ccc2c(c1)C(C(C)C)CCC2(C)C (stereo not given) here?
Its growth inhibition is -8.1%.

Which growth inhibition does the source give for CC(=O)NC(C=O)C(O)C(O)C(O)C(=O)O (stereo not given) (tested in a mixture with another compound) here?
The growth inhibition was -31.2%.

For CCS(=O)(=O)C(S(C)(=O)=O)S(=O)(=O)C(C)C (stereo not given), which growth inhibition is on record?
Its growth inhibition is 31.6%.

For CN1CCC2(C1)C1CC3CC(C1)CC2C3 (stereo not given), which growth inhibition is on record?
Its growth inhibition is -13.9%.

With Cn1c(CC(O)(C(F)(F)Cl)C(F)(F)Cl)cc(=O)n1-c1ccccc1 as the compound, how does the growth inhibition read?
Its growth inhibition is 1.3%.

Which growth inhibition does the source give for CC(=O)NC1c2ccccc2Oc2c(C)cccc21 (stereo not given) here?
The growth inhibition was 0.85%.

For C[C@@]1(NC(=O)Cc2ccccc2)C(=O)N2CCS[C@@]21c1ccccc1, which growth inhibition is on record?
Its growth inhibition is 0.8%.

Which growth inhibition does the source give for CC(C)CCCC(C)C1CCC2C3C(=O)C=C4CC(OC(=O)CCC(C)C)CCC4(C)C3CCC12C (stereo not given) here?
The growth inhibition was 11.9%.

For CN(CC(=O)O)C(=N)N, which growth inhibition is on record?
The growth inhibition was -11.8%.

With OCCOc1ccc(Cl)cc1Cl as the compound, how does the growth inhibition read?
The growth inhibition was -32%.

Which growth inhibition does the source give for COc1cc([N+](=O)[O-])cc(C(C)=O)c1O here?
The growth inhibition was 37.2%.

With CCn1ncc2ccc(N(CO)CO)cc21 as the compound, how does the growth inhibition read?
The growth inhibition was 22.1%.

With Cn1c(=O)c2c(-c3ccccc3)onc2n(C)c1=O as the compound, how does the growth inhibition read?
Its growth inhibition is 12.8%.

For Cn1c(=O)[nH]nc(Br)c1=O, which growth inhibition is on record?
The growth inhibition was -9.7%.

Which growth inhibition does the source give for [N-]=[N+]=NC1CC(n2cc(Cc3ccccc3)c(N)nc2=O)OC1CO (stereo not given) here?
The growth inhibition was -10.6%.
